Test results: PubChem BioAssay
Active and inactive are the calls of the source.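 The calls were made as follows: active = fluorescence slope after compound addition differing from the mean of all screened samples at 99.7% confidence, in either direction; inactive = the rest.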

target: Alpha-2C adrenergic receptor (Homo sapiens) (UniProt P18825); assay: modulators of alpha2C/GIRK thallium flux, primary screen, cell-based, HEK293 alpha2C/GIRK1/2 (AID 624); conditions: thallium flux BTC fluorescence, at 10 µM, actives lie on both sides;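 also: slope of fluorescence ratio to pre-addition baseline per second over 15 to 24 s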
Sequence (P18825 whole entry, looked up): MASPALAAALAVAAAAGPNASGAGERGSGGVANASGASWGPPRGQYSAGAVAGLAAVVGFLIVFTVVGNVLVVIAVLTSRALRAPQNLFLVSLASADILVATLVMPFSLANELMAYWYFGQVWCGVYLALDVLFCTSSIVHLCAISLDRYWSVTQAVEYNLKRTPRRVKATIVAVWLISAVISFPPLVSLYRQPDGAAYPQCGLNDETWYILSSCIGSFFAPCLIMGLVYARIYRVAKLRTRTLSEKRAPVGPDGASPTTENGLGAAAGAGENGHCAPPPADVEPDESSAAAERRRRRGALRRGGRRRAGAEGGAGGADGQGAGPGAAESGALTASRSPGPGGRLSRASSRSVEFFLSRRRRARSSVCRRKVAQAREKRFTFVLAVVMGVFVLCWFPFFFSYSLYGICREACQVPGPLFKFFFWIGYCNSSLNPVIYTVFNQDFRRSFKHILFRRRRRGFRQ

slope, inactive:
CCc1ccc(C2CC(c3ccccc3)n3ncnc3N2)cc1 (stereo not given) 0.00702, CCN(C(=O)c1cn(C)c(=O)c2cc(OC)c(OC)cc12)c1ccccc1C 0.00574, COc1ccccc1-n1c(C)nnc1SCC(=O)Nc1cccc(C(C)=O)c1 0.00484, O=C(Nc1ccc(N2CCOCC2)c(Cl)c1)c1ccc(Br)o1 0.00715, Cc1cccc(-n2c(=O)cc(N3CCN(c4ccc(F)cc4)CC3)[nH]c2=O)c1 0.00544, N#CCCN1CCN(S(=O)(=O)c2ccc(S(=O)(=O)NC3CCCC3)cc2)CC1 0.00706, O=C(c1ccccc1Br)N1CCN(c2ccccc2)CC1 0.00488, O=C(Cc1cccs1)NCc1ccc(F)cc1 0.00459, CCn1c(SCC(=O)NC)nnc1C(C)C 0.0053, O=C(C1CCC(N2C(=O)C3CC=CCC3C2=O)CC1)N1CCCCC1 (stereo not given) 0.00567, O=C1CC(c2ccccc2)Cc2nc(N3CCc4ccccc43)ncc21 (stereo not given) 0.00498, Cc1nc2cc(Cl)ccc2n1CCO 0.00492, O=C(CCCc1cccs1)Nc1nc2c(s1)CCCC2 0.00629, O=C(CN1C(=O)CCS(=O)(=O)c2ccccc21)NCc1ccc(F)cc1 0.00557, CCN1C(=O)c2cccc3c(NC(=O)c4ccc(S(=O)(=O)N(C)C)cc4)ccc1c23 0.0056, Cc1oc(-c2cccc(Cl)c2)nc1CN1CCC(C(=O)N2CCN(c3ccccc3F)CC2)CC1 0.00639, C=CCOc1ccc(/C=N/n2cncn2)cc1OC 0.00496, Cc1ccc(-c2csc3ncn(-n4c(C)ccc4C)c(=O)c23)o1 0.00663, c1ccc2c(c1)CNC1(CCCCC1)C2 0.00453, COc1cc(C2CC(=O)NC3=C2C(=O)CC(C)(C)C3)ccc1O (stereo not given) 0.00203, c1cncc(-c2nnc3n2N=C(c2cccs2)CS3)c1 0.00392, COC(=O)CCn1nnc(-c2cccs2)n1 0.00439, O=C(CCn1c(=O)sc2ccccc21)Nc1nccs1 0.00595, COc1ccc(N(CC(=O)O)S(=O)(=O)c2ccc(OC)c(OC)c2)cc1 0.00634, CCC(C)NC(=O)C1c2cc(OC)c(OC)cc2C(=O)N(C)C1c1ccc(OC)cc1 (stereo not given) 0.00537
